Results taken from PubChem BioAssay AID743343 (Broad Institute, 2014).
Measured potencies and affinities stand elsewhere. Active and inactive are the calls of the source. The rule behind the calls is not given here.

system: Drosophila melanogaster bursicon receptor LGR2 (rickets); test: LGR2 antagonists, dose response, cell-based, HEK293, CRE-luciferase reporter, cherry pick, set 2 (AID 743343); conditions: bursicon-induced cAMP antagonist; series mostly up to 35 µM

outcome, inactive:
COc1cc(CNCCO)cc(Cl)c1OCc1ccc(Cl)cc1Cl, CC(=O)Nc1cccc(-c2ccnc3c2CC(C(=O)NCc2cccnc2)O3)c1 (stereo not drawn), C[C@@H]1CN([C@H](C)CO)C(=O)Cc2cc(NC(=O)Nc3ccc(F)cc3)ccc2O[C@@H]1CN(C)CC1CCCCC1, CCCCOc1cc(NCc2ccccc2)c2ncn(C(C)C)c2c1, COc1ccc(-c2noc(CCC(=O)N3CCN(c4ccc(Cl)cc4)CC3)n2)cc1, Cc1ccc(S(=O)(=O)N2[C@@H](CO)CO[C@H]2CC(=O)OCc2ccccc2)cc1, C[C@@H]1CN([C@H](C)CO)C(=O)Cc2cc(NC(=O)CCC(F)(F)F)ccc2O[C@@H]1CN(C)CC1CCCCC1, Cc1ccc(-n2cc(CN(C)Cc3nccn3C)c(-c3cccc(C)c3)n2)cc1, COc1ccc(NC(=O)Nc2ccc3c(c2)CC(=O)N([C@@H](C)CO)C[C@@H](C)[C@H](CN(C)Cc2ccncc2)O3)cc1, O=C(Cn1ncc(Cl)c(Cl)c1=O)N1CCOCC1, O=C(C[C@H]1C=C[C@@H](NC(=O)C2CCC2)[C@H](CO)O1)NCCCN1CCOCC1, C[C@H]1CN([C@@H](C)CO)C(=O)c2cc(C#CCc3ccccc3)cnc2O[C@H]1CN(C)Cc1ccccc1, CCCCC(=O)N(C)c1c(C)nc2ccc(C(=O)N3CCCCC3)cn12, Cn1c(=O)c2cc(NC(=O)NCc3ccccc3)ccc2n1C/C=C/c1ccccc1, CN(c1ccccc1)S(=O)(=O)c1cccc(NC(=O)c2cc(=O)c3ccccc3o2)c1, Cc1ccc2nc(-c3ccc(NC(=O)c4cccnc4)cc3)oc2c1, CCn1cc(S(=O)(=O)Nc2cccnc2)cn1, CC[C@H](CO)Oc1cc(NCc2ccc(Cl)c(Cl)c2)c2ncn(C(C)C)c2c1, CC1CCN(C(=O)c2ccc(S(=O)(=O)Cc3cc(F)ccc3F)c([N+](=O)[O-])c2)CC1, CC(C)c1ccc(NC(=O)N2CCN(S(=O)(=O)c3ccccc3)CC2)cc1, CCC(=O)N(C)C[C@H]1Oc2cc(C#CCC(C)C)ccc2S(=O)(=O)N([C@H](C)CO)C[C@@H]1C, OC[C@H]1[C@@H](c2ccc(-c3ccc(F)cc3)cc2)[C@@H]2CN(Cc3ccccn3)CCCCN12, N#C[C@H]1[C@@H](c2ccc(C3=CCCCC3)cc2)[C@H](CO)N1C(=O)c1ccccn1, C=CCn1c(SCC(=O)Nc2ncc(Cc3ccc(C)c(Cl)c3)s2)nnc1-c1ccncc1, Cc1ccnc(N2C(=O)c3ccccc3C2Nc2ccc3c(c2)OCCO3)c1 (stereo not drawn), O=S(=O)(Nc1ccc(O)c2ccccc12)c1ccc(OC(F)(F)F)cc1, CCN(C(=O)COC(=O)C12CC3CC(CC(O)(C3)C1)C2)c1c(N)n(Cc2ccccc2)c(=O)[nH]c1=O, CCCCN(Cc1ccccc1)S(=O)(=O)c1cc2c(cc1Br)CC(C)N2C(C)=O (stereo not drawn), Cc1cccn2c(CNCC3(c4ccccc4)CCCC3)c(C(=O)N3CCOCC3)nc12, C[C@H]1CN([C@@H](C)CO)C(=O)Cc2cc(NC(=O)Nc3ccc(F)cc3)ccc2O[C@H]1CN(C)CC1CCCCC1, Cc1ccc(CNS(=O)(=O)c2ccc3c(c2)CCN3C(=O)CCCC(=O)O)cc1, CC(=O)c1ccc(S(=O)(=O)N2CCC(NC(=O)Nc3cccc(F)c3)CC2)cc1, Cn1cnc(S(=O)(=O)N2C[C@@H](O)COC[C@H]3O[C@H](CC(=O)NC4CCCC4)CC[C@@H]32)c1, c1ccc(COc2cccc(-c3cc4nc(NCCCn5ccnc5)ccn4n3)c2)cc1, COc1ccccc1N1CCN(C(=O)c2sc3nc(-c4ccc(F)cc4)cn3c2C)CC1, Cc1ccc(S(=O)(=O)N2CCCc3nc(-c4ccc(F)cc4)ccc32)cc1, O=C(NCCOc1ccccc1)[C@@H]1CCCN1C(=O)c1cccs1, CC(C)CCNC(=O)C(c1ccc(O)cc1)N(Cc1cccs1)C(=O)C1COc2ccccc2O1 (stereo not drawn)
